Measurements from paper PMC7862700, “An all-to-all approach to the identification of sequence-specific readers for epigenetic DNA modifications on cytosine”.

How the values were obtained:
Assay in all cases: DAPPL (digital affinity profiling via proximity ligation, sequencing); 10 mM Tris-HCl pH 7.5, 50 mM NaCl, 1 mM DTT, 4% glycerol, room temperature, 30 min; GST-TFs on glutathione beads, 16-mer random dsDNA library, 0.1% formaldehyde crosslink after washing; high values mean tight binding
[1] = target: T1, FLI1 (Homo sapiens, UniProt Q01543 1-452); conditions: protein: recombinant; tags: N-terminal GST; dsDNA, one strand shown
T1 sequence: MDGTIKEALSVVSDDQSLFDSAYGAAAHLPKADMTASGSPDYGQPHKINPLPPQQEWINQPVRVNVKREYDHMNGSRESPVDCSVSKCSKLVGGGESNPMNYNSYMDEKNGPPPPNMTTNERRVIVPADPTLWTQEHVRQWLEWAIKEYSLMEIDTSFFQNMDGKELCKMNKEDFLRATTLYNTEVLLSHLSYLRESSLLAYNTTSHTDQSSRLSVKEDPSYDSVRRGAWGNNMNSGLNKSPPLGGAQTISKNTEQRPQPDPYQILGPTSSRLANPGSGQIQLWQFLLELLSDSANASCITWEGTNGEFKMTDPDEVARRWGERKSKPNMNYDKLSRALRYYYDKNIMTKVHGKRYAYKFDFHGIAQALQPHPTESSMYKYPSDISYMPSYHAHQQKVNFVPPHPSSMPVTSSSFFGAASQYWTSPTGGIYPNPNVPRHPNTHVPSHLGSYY
Outline: (§1)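 Human transcription factors fused to GST were expressed in yeast, captured on glutathione beads, given DNA barcodes and pooled with a GST-only negative control. Pools were incubated with 200 nmole of a 16-mer random double-stranded DNA library in Tris/NaCl/DTT/glycerol buffer at room temperature for 30 min. They were then washed, crosslinked with 0.1% formaldehyde, proximity-ligated (BsaI/T4 ligase, 1 h, 37 °C), PCR-amplified and sequenced on an Illumina NextSeq500. Binding signal is each 6-mer's read frequency for a factor divided by its frequency for the GST control.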

[2] = target: T2, ELK1 (Homo sapiens, UniProt P19419 1-428); conditions: protein: recombinant; tags: N-terminal GST; dsDNA, one strand shown
T2 sequence: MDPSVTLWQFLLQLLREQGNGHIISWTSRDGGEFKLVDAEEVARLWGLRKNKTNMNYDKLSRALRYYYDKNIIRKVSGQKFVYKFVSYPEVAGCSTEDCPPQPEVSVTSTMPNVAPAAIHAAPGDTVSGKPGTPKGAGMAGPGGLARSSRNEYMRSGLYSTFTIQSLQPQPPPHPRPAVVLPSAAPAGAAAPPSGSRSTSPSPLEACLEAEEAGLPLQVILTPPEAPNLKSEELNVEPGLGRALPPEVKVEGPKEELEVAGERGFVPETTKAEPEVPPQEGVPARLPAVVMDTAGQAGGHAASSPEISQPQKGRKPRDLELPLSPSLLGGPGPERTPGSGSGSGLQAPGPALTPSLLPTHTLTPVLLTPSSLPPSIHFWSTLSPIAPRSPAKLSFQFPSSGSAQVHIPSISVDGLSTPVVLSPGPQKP
Outline: as §1

[3] = target: T3, GABPA (Homo sapiens, UniProt Q06546 1-454); conditions: protein: recombinant; tags: N-terminal GST; dsDNA, one strand shown
T3 sequence: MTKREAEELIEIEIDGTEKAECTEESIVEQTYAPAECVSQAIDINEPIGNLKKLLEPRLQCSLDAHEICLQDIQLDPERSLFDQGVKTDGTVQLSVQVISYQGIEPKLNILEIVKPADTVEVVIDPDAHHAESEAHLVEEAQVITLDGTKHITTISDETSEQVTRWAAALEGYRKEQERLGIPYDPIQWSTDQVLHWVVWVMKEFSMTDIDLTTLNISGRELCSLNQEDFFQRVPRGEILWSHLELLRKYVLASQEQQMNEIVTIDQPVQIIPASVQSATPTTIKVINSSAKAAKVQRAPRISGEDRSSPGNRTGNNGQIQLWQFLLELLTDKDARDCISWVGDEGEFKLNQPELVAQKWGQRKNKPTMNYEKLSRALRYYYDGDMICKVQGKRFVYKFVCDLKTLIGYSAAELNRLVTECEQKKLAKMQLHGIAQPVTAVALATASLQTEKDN
Outline: as §1

[4] = target: T4, ERG (Homo sapiens, UniProt P11308 1-479); conditions: protein: recombinant; tags: N-terminal GST; dsDNA, one strand shown
T4 sequence: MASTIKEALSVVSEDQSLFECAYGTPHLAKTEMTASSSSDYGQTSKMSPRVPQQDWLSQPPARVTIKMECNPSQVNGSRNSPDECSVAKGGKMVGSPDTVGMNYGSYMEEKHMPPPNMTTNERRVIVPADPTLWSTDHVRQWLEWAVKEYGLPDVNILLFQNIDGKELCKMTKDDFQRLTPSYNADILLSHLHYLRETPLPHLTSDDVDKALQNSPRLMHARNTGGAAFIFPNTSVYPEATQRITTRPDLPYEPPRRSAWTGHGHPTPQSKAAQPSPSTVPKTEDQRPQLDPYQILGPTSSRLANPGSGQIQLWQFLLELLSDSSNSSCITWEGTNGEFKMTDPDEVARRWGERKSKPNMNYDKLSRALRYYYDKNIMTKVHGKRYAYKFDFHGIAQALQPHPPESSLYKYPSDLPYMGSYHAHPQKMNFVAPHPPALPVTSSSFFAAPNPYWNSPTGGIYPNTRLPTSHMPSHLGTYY
Outline: as §1

[5] = target: ELF1 (Homo sapiens, UniProt P32519 1-619); conditions: protein: recombinant; tags: N-terminal GST; dsDNA, one strand shown
Chain of ELF1 (P32519 whole entry): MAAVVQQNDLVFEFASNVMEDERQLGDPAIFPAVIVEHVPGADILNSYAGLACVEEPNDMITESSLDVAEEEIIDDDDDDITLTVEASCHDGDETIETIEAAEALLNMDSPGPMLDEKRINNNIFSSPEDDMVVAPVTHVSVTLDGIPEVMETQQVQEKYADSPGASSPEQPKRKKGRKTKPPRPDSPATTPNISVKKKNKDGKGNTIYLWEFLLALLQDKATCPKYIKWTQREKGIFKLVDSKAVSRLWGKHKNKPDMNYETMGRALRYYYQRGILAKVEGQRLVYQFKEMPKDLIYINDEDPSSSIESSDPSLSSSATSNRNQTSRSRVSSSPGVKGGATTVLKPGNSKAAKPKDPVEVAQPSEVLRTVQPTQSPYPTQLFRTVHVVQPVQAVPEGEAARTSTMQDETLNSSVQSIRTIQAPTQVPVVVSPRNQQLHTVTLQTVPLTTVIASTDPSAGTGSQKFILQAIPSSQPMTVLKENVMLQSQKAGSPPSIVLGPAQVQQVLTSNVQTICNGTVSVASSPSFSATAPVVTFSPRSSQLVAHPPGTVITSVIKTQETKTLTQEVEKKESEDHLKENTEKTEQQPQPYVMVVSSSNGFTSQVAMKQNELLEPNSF
Outline: as §1

[6] = target: T5, EHF (Homo sapiens, UniProt Q9NZC4 1-300); conditions: protein: recombinant; tags: N-terminal GST; dsDNA, one strand shown
T5 sequence: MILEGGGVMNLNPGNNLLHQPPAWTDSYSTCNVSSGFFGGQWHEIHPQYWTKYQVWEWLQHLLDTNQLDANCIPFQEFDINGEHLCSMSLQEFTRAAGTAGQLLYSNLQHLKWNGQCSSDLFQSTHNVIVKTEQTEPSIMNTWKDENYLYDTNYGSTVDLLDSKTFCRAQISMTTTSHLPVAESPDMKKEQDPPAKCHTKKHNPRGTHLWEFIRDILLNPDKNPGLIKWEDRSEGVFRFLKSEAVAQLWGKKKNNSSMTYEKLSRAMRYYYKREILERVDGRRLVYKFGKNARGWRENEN
Outline: as §1

[7] = target: SPI1 (Homo sapiens, UniProt P17947 1-270); conditions: protein: recombinant; tags: N-terminal GST; dsDNA, one strand shown
Outline: as §1

[8] = target: SPIB (Homo sapiens, UniProt Q01892 1-262); conditions: protein: recombinant; tags: N-terminal GST; dsDNA, one strand shown
Chain of SPIB (Q01892 whole entry): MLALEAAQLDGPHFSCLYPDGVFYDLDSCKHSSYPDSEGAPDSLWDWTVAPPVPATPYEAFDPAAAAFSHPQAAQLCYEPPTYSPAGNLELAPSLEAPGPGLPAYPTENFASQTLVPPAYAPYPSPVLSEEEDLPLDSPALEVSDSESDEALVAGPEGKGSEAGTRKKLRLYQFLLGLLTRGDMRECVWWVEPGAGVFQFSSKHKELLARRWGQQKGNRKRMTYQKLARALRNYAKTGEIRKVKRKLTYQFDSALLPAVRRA
Outline: as §1

[9] = target: T6, ELK3 (Homo sapiens, UniProt P41970 1-407); conditions: protein: recombinant; tags: N-terminal GST; dsDNA, one strand shown
T6 sequence: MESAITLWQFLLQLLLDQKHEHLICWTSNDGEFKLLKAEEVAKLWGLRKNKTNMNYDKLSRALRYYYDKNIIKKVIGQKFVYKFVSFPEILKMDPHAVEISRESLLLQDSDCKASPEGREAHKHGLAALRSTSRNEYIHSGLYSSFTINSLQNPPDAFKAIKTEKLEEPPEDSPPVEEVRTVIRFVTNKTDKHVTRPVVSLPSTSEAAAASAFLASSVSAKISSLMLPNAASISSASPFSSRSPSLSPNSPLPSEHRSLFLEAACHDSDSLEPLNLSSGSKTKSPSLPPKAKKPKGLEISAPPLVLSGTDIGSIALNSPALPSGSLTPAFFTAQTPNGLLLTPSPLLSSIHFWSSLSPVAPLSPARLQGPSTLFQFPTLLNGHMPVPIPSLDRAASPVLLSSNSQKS
Outline: as §1

[10] = target: T7, FEV (Homo sapiens, UniProt Q99581 1-238); conditions: protein: recombinant; tags: N-terminal GST; dsDNA, one strand shown
T7 sequence: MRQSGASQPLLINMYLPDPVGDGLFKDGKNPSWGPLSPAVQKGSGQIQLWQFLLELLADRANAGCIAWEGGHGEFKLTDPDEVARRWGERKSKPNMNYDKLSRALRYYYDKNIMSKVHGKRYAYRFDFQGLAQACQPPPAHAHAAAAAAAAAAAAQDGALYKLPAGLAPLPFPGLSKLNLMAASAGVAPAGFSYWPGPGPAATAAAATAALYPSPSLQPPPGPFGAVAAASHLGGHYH
Outline: as §1

[11] = target: ETV5 (Homo sapiens, UniProt P41161 1-510); conditions: protein: recombinant; tags: N-terminal GST; dsDNA, one strand shown
Chain of ETV5 (P41161 whole entry): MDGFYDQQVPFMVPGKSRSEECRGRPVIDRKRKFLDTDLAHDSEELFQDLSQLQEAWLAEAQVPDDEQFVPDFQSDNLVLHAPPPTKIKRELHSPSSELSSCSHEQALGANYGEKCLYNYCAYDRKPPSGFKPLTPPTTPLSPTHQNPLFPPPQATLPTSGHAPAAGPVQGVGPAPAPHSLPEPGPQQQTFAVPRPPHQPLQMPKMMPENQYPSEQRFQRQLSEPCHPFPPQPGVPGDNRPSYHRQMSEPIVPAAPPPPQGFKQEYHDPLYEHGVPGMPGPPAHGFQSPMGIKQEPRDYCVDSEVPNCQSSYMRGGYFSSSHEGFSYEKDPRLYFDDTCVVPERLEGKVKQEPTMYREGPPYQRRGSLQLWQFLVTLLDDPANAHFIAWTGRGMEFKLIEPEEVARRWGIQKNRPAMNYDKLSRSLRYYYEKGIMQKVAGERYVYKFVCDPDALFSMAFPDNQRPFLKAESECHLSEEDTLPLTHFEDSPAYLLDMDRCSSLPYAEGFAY
Outline: as §1

[12] = target: HSF1 (Homo sapiens, UniProt Q00613 1-529); conditions: protein: recombinant; tags: N-terminal GST; chain copies: 3; dsDNA, one strand shown
Chain of HSF1 (Q00613 whole entry): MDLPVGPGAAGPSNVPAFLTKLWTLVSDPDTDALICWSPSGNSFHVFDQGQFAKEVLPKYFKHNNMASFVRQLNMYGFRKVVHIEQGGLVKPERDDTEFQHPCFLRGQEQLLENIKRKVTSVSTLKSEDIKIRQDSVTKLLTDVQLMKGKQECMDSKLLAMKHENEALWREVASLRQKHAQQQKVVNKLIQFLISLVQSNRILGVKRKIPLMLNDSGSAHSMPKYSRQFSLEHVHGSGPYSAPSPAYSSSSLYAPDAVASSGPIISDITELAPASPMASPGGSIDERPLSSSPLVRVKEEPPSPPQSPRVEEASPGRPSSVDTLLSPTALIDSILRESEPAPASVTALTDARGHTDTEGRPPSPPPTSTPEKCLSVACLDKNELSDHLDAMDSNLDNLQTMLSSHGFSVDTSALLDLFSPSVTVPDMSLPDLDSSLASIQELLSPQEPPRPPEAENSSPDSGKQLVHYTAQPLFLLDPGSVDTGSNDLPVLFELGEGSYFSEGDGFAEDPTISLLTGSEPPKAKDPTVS
Outline: as §1

[13] = target: T8, SPIC (Homo sapiens, UniProt Q8N5J4 1-248); conditions: protein: recombinant; tags: N-terminal GST; dsDNA, one strand shown
T8 sequence: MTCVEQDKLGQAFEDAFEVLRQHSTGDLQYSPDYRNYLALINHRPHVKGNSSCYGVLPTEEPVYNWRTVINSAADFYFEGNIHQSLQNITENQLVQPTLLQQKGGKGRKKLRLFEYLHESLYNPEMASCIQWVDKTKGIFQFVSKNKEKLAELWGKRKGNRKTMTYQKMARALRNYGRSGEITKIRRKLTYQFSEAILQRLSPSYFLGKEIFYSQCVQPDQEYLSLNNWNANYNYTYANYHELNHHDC
Outline: as §1

[14] = target: ELF4 (Homo sapiens, UniProt Q99607 1-663); conditions: protein: recombinant; tags: N-terminal GST; dsDNA, one strand shown
Chain of ELF4 (Q99607 whole entry): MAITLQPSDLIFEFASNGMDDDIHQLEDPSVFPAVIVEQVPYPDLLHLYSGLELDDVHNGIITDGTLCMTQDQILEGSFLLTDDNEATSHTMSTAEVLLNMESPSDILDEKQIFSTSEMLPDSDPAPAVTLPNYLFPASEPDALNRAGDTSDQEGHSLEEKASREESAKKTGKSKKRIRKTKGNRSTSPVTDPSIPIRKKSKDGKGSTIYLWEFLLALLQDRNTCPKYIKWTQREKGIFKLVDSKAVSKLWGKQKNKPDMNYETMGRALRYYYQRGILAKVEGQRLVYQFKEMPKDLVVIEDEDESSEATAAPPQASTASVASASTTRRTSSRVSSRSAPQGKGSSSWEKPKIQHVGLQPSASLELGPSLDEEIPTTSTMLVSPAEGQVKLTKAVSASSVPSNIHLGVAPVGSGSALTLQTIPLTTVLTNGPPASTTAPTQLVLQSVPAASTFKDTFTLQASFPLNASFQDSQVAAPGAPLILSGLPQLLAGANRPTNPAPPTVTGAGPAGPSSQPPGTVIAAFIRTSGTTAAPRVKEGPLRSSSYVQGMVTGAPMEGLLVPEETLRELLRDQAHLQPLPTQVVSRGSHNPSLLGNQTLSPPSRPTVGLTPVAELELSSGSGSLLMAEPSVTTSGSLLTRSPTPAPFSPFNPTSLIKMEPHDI
Outline: as §1

[15] = target: T9, ELK4 (Homo sapiens, UniProt P28324-2 1-405); conditions: protein: recombinant; tags: N-terminal GST; dsDNA, one strand shown
T9 sequence: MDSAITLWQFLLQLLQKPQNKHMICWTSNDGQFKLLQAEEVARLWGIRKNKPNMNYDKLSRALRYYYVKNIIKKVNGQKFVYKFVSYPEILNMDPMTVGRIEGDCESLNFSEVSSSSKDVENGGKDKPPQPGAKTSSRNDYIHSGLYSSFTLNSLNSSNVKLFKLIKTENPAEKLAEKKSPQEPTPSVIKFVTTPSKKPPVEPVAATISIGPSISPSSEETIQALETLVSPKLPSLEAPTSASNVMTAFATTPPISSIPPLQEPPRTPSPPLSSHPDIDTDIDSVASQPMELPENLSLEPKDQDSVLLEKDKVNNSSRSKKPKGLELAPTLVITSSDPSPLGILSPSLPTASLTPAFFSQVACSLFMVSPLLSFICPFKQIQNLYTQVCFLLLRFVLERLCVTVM
Outline: as §1

[16] = target: T10, ETV2 (Homo sapiens, UniProt O00321 1-342); conditions: protein: recombinant; tags: N-terminal GST; dsDNA, one strand shown
T10 sequence: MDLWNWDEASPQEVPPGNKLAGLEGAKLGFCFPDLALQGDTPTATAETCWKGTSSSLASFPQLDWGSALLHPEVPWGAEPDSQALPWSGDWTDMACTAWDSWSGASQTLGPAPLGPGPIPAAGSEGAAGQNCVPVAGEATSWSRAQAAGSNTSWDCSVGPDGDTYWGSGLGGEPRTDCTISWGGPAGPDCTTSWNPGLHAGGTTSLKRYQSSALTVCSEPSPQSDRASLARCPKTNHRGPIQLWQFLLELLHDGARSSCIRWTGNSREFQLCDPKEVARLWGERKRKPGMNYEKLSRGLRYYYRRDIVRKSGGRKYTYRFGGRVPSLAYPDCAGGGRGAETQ
Outline: as §1

[17] = target: T11, ELF3 (Homo sapiens, UniProt P78545 1-371); conditions: protein: recombinant; tags: N-terminal GST; dsDNA, one strand shown
T11 sequence: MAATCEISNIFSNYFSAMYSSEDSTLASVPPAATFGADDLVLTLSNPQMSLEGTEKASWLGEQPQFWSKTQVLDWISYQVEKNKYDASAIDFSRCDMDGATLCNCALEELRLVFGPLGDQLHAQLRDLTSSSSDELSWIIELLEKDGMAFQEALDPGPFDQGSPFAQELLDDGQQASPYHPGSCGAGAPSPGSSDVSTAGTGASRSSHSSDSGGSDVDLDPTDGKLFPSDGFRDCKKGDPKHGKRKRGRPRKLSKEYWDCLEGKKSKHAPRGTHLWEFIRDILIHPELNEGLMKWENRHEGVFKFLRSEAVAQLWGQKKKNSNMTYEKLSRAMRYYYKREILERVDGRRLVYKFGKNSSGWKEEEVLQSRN
Outline: as §1

[18] = target: CRX (Homo sapiens, UniProt O43186 1-299); conditions: protein: recombinant; tags: N-terminal GST; dsDNA, one strand shown
Chain of CRX (O43186 whole entry): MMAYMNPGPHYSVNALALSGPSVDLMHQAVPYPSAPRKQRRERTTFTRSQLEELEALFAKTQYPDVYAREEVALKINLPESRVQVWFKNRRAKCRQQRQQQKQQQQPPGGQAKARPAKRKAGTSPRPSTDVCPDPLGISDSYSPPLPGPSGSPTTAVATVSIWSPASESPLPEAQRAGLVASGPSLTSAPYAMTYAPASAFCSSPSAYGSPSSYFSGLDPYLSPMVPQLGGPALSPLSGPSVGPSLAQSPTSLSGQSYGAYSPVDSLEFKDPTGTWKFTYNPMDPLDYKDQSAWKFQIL
Outline: as §1

[19] = target: ETV1 (Homo sapiens, UniProt P50549 1-477); conditions: protein: recombinant; tags: N-terminal GST; dsDNA, one strand shown
Chain of ETV1 (P50549 whole entry): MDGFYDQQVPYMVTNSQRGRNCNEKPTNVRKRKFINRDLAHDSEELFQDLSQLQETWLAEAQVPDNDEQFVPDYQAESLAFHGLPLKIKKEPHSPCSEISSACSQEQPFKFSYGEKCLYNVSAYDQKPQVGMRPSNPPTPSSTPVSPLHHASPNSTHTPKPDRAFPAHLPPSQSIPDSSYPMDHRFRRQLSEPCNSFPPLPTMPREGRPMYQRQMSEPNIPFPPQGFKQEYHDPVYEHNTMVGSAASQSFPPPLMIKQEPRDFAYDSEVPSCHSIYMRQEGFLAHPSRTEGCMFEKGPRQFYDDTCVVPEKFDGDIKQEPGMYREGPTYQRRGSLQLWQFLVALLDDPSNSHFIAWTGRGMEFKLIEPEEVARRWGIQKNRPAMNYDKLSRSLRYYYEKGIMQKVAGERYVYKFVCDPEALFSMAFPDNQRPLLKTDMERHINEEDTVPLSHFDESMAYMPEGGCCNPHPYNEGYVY
Outline: as §1

ATGCGC
binding signal [1]: 1.15 fold enrichment (6-mer frequency, TF over GST control) | binding signal [2]: 1.18 fold enrichment (6-mer frequency, TF over GST control) | binding signal [3]: 1.18 fold enrichment (6-mer frequency, TF over GST control) | binding signal [4]: 1.18 fold enrichment (6-mer frequency, TF over GST control) | binding signal [5]: 1.1 fold enrichment (6-mer frequency, TF over GST control) | binding signal [6]: 1.17 fold enrichment (6-mer frequency, TF over GST control) | binding signal [7]: 1.11 fold enrichment (6-mer frequency, TF over GST control) | binding signal [8]: 1.21 fold enrichment (6-mer frequency, TF over GST control) | binding signal [9]: 1.08 fold enrichment (6-mer frequency, TF over GST control) | binding signal [10]: 1.17 fold enrichment (6-mer frequency, TF over GST control) | binding signal [11]: 1.07 fold enrichment (6-mer frequency, TF over GST control) | binding signal [12]: 1.27 fold enrichment (6-mer frequency, TF over GST control) | binding signal [13]: 1.13 fold enrichment (6-mer frequency, TF over GST control) | binding signal [14]: 1.22 fold enrichment (6-mer frequency, TF over GST control) | binding signal [15]: 1.28 fold enrichment (6-mer frequency, TF over GST control) | binding signal [16]: 1.1 fold enrichment (6-mer frequency, TF over GST control) | binding signal [17]: 1.1 fold enrichment (6-mer frequency, TF over GST control) | binding signal [18]: 1.14 fold enrichment (6-mer frequency, TF over GST control) | binding signal [19]: 1.16 fold enrichment (6-mer frequency, TF over GST control)
